# Assay outcomes from PubChem.
# GALK inh: inhibits human galactokinase; P51570; recombinant GALK, Kinase-Glo ATP luminescence, 1 h; Potency, µM (series often up to 57.5 µM), usual class: inhibitors; 44,000 tested, under 10 active
# Target sequence (P51570 whole entry, looked up): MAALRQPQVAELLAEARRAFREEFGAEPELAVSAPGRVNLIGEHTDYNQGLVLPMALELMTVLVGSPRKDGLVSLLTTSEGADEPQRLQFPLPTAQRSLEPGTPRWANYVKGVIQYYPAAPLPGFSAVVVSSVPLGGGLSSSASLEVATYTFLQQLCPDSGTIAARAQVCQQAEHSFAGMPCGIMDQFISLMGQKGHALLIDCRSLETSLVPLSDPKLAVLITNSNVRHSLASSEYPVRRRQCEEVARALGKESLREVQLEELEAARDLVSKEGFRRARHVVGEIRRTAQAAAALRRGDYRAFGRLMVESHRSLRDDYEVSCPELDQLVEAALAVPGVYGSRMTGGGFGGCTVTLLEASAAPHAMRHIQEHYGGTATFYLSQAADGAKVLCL
#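 Human GALK (5 nM) was incubated with 35 uM ATP and 100 uM galactose in 20 mM HEPES pH 8.0 with MgCl2, NaCl, DTT and BSA for 1 h at room temperature. Remaining ATP was measured by Kinase-Glo Plus luminescence.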
# DRV1 agonist: GPR32 (DRV1) agonism, beta-arrestin recruitment; O75388; CHO-K1 GPR32 beta-arrestin PathHunter luminescence, 90 min; zero percent set by DMSO-only wells; activation, % at 76.9 µM; hit rate 2.5% among 48,000;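 active = activation of at least 60% and not above a set upper limit, about 1 call in 100 departs from these limits; inconclusive = activation of 40% to 60%, or above that upper limit; inactive = activation under 40%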
#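 Luminescent readout of beta-Gal complementation quantifies ligand-induced beta-arrestin association with GPR32 in CHO-K1 cells; 90 min compound incubation at 37 °C, detection 1 h at room temperature.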
# TSG101-PTAP inh: inhibitors of HIV-1 PTAP binding to human TSG101, validation; Q99816; Fluorescence polarization, FITC-PTAP peptide/Tsg101, 20 min; Potency, µM (series often up to 115 µM), most hits filed as inhibitors; 44,000 tested, under 10 active; AID 1347069
#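 FITC-labeled PTAP peptide (50 nM final) binding to Tsg101 binding domain (10 uM final) read by fluorescence polarization after 20 min at r.t. in HEPES pH 7.5 buffer. Actives by CRC class, <25 µM.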
# B2AR arrestin ag: agonists recruiting beta-arrestin to human beta2-adrenergic receptor. AID 1347077. 44,000 tested, under 10 active. Potency, µM (doses to about 46.1 µM), hits mostly activators. P07550. HTLA Tango cells, beta-arrestin recruitment, luciferase luminescence, 18 h
#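 Luminescence read-out: arrestin recruitment to recombinant beta2-AR releases tTA, inducing luciferase. Cells exposed 18 hr at 37 degrees C to up to 46 microM compound; %Activity from corrected signal, concentration-response curves classified by r2, magnitude and efficacy.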
# Hits are given with their value; 0 = inactive; ? = inconclusive; - = no result given; ! = not active in a repeat. Most compounds without a hit are left out; they make up all but 2.5% or so of the library. Unless noted, calls follow the shape of the dose curve; as a rule, active = well fitted curve in the direction sought with a large enough effect; inconclusive = small, poorly fitted or top-dose-only effect, or another doubt; inactive = no such curve, though single readings can be large; an effect the other way counts as inactive or inconclusive.
SMILES,GALK inh,DRV1 agonist,TSG101-PTAP inh,B2AR arrestin ag
COc1cc(C2c3c(-c4cc(C)ccc4O)n[nH]c3C(=O)N2Cc2ccco2)cc(OC)c1OC (stereo not given),0,0,0,?
CC(C)OCCCNC(=O)Cn1c(-c2cccs2)cc2cc(F)ccc21,0,0,0,0
CN(Cc1cc(Br)cc(Br)c1N)C1CCCCC1,-,95.3,-,-
CCc1ccc(S(=O)(=O)Nc2ccc3oc(C)c(C(=O)OCCOC)c3c2)cc1,?,64.4,0,0
Cc1ccc(C(CC(=O)NCC2(c3ccccc3)CCCC2)c2ccccc2)c(O)c1 (stereo not given),0,63.3,0,0
CC(C)c1ccc(NC(=O)CCNS(=O)(=O)c2ccc3c(c2)CCCC(=O)N3)cc1,0,0,0,0
CCC1Oc2ccccc2N(CC(=O)NCc2ccc(C)cc2)C1=O (stereo not given),0,0,0,0
CCn1nnc2cc(C(=O)Nc3cccc(Cl)c3)ccc21,0,0,0,0
CC(=O)N1c2ccccc2CC1C(=O)N1CCN(c2cccc(C)c2C)CC1 (stereo not given),0,116,0,0
Cc1ccc(CS(=O)(=O)c2ncc(Cl)c(C(=O)Nc3nc4ccc(F)cc4s3)n2)cc1,0,80,0,0
Cc1nc(N2CCOCC2)c2c(C(=O)N(C)c3ccccc3)c(C)oc2n1,0,0,0,0
CC(=O)c1ccc(NC(=O)C2Cc3ccccc3N2C(=O)c2ccccc2)cc1 (stereo not given),0,0,0,0
N#CSCC(=O)O,-,0,-,-
CCOC(=O)c1ccc(NC(=O)CSc2nc3cc4ccccc4cc3[nH]2)cc1,0,?,0,0
COc1cc(C2c3c(-c4c(C)cc(C)cc4O)n[nH]c3C(=O)N2Cc2ccco2)cc(OC)c1OC (stereo not given),0,64.9,0,0
Cc1ccc(-n2nc3ccc(NC(=O)Cc4ccc(Cl)cc4)cc3n2)cc1,0,0,0,0
Cc1ccc(/C=N/n2c(-c3ccccc3)csc2=S)cc1,-,0,-,-
CCOc1cc(CNC(=O)Cn2c(-c3cccs3)cc3cc(F)ccc32)ccc1OC,0,0,0,0
CN1CCC(N(Cc2cccs2)c2ccccc2)CC1,-,0,-,-
O=C(Cc1ccc(Cl)cc1)Nc1ccc2nn(-c3ccccc3)nc2c1,0,85,0,0
CCC1Oc2ccc(C)cc2N(CC(=O)NCc2ccc(OC)cc2)C1=O (stereo not given),0,64.4,0,0
C[C@H]1C[C@H]2[C@@H]3CCC4=CC(=O)C=C[C@]4(C)[C@H]3C(=O)C[C@]2(C)[C@@]1(O)C(=O)CO,-,0,-,-
O=C(O)CSCC(=O)NC1CCSC1=O (stereo not given),-,0,-,-
Cc1cc(C)c(S(=O)(=O)Nc2ccc3oc(C)c(C(=O)OC(C)C)c3c2)cc1C,0,0,0,0
COc1ccc(C(=O)NCCc2sc(-c3ccc(F)cc3)nc2C)cc1OC,0,0,0,0
SMILES,GALK inh,DRV1 agonist,TSG101-PTAP inh,B2AR arrestin ag
Cc1cc(C)cc(C(=O)Nc2ccc(-c3cn4cccnc4n3)cc2)c1,0,103,0,0
CCCN1CCN(c2cc3c(cc2F)c(=O)c(S(=O)(=O)c2ccc(CC)cc2)cn3CC)CC1,0,0,0,0
COc1ccc(Cl)cc1NC(=O)COC(=O)CC(C)(C)CC1=NS(=O)(=O)c2ccccc2N1,0,0,0,0
CCOc1ccc(S(=O)(=O)Nc2ccc3oc(C)c(C(=O)OC(C)C)c3c2)cc1,0,87.0,0,0
CC1CCc2c(sc(NC(=O)CCCOc3ccccc3)c2C(N)=O)C1 (stereo not given),0,95.9,0,0
Cc1ccc(CS(=O)(=O)c2ncc(Cl)c(C(=O)Nc3nc4ccc(C)cc4s3)n2)cc1,0,70,0,0
Cc1cc(Nc2cccc(O)c2)c2cccc(Br)c2n1,0,119,0,0
CCOc1ccc(CC(=O)NCCc2sc(-c3cccc(F)c3)nc2C)cc1,0,69,0,0
O=C(CCCCn1c(=O)[nH]c2ccsc2c1=O)N1CCN(c2cccc(C(F)(F)F)c2)CC1,0,74.0,0,0
Oc1cccc(Nc2nc(-c3ccccc3)nc3ccccc23)c1,0,61,0,0
CC(=O)N(CC(=O)N(C)C)c1ccccc1,-,0,-,-
Cc1cccc(N2CCN(C(=O)CCCCn3c(=O)[nH]c4ccsc4c3=O)CC2)c1C,0,61.7,0,0
COc1ccc(OC)c(-c2cc(C(=O)Nc3cnn(Cc4ccc(Cl)cc4Cl)c3)no2)c1,0,91,0,0
COc1ccc(C(=O)NCCc2sc(-c3cccc(F)c3)nc2C)cc1,0,67,0,0
Cc1ccc(C(=O)Nc2ccc(-c3cn4cccnc4n3)cc2)cc1C,0,?,0,0
CCOC(=O)c1cccc(NC(=O)CSc2nc3cc4ccccc4cc3[nH]2)c1,0,113.6,0,0
O=C1CC(c2cc(F)cc(F)c2)c2cc3c(cc2N1)OCO3 (stereo not given),0,0,0,0
CCOC(=O)c1cccc(NC(=O)c2ccc3c(c2)nnn3CC)c1,0,61.4,0,0
CC(C)(CC(=O)NCc1ccc(Cl)cc1Cl)CC1=NS(=O)(=O)c2ccccc2N1,0,109.5,0,0
O=C(COc1ccc2oc3c(c2c1)CCCC3)Nc1ccc(Cl)cc1,0,74.5,0,0
CCn1cc(C(=O)N2CCN(c3ccccc3)CC2)c(=O)c2cc(S(=O)(=O)N3CCCC3)ccc21,0,0,0,0
CCCc1nnc(NC(=O)c2nc(S(=O)(=O)Cc3ccc(C)cc3)ncc2Cl)s1,0,0,0,0
Cc1ccc(OCCCC(=O)Nc2sc3c(c2C(N)=O)CCC(C)C3)cc1 (stereo not given),0,0,0,0
COc1cccc(C(=O)NCCc2sc(-c3cccc(C)c3)nc2C)c1,0,0,0,0
Cc1ccc(NC(=O)CCc2c(C)nc3c(-c4ccccc4)c(C)nn3c2C)c(C)c1,0,0,0,0
SMILES,GALK inh,DRV1 agonist,TSG101-PTAP inh,B2AR arrestin ag
CCOc1ccc(/C=C/c2nc3ccccc3n2S(=O)(=O)c2cccc(Cl)c2)cc1,0,69.8,0,0
CN1C[C@H]2c3ccccc3Oc3ccc(Cl)cc3[C@@H]2C1,-,92,-,-
CCN1CCOC(=O)C1CC(=O)Nc1cc(C)ccc1OC (stereo not given),0,0,0,0
COc1cc(C2c3c(-c4c(C)cc(C)cc4O)n[nH]c3C(=O)N2CCO)cc(OC)c1OC (stereo not given),0,?,0,0
N.N.N.N.N.N.N.N.N.N.N.N.N.N.O.O.[Ru+4].[Ru+5].[Ru+5],-,0,-,-
CCOc1cccc(C2CC(=O)Nc3cc4c(cc32)OCCO4)c1 (stereo not given),0,0,0,0
COC(=O)c1ccc(NC(=O)CSc2nc3cc4ccccc4cc3[nH]2)cc1,0,93.7,0,0
CC[n+]1c(/C=C/C=C2/N(C)c3ccccc3C2(C)C)sc2ccccc21,-,0,-,-
COc1ccccc1CNC(=O)Cn1c(-c2cccs2)cc2cc(F)ccc21,0,103,0,0
Cc1cc(NC(=O)CCNS(=O)(=O)c2ccc3c(c2)CCCC(=O)N3)ccc1Br,0,100.4,0,0
Cc1c(NC(=O)c2ccc(OC(C)C)cc2)cccc1-c1nc2ncccc2o1,0,88.9,0,0
CCOc1cccc(-c2nc3ccccc3c(=O)o2)c1,0,80.2,0,0
